Assay results taken from PubChem BioAssay (NCATS).
Values joined by “and” are separate entries in the source; they are usually repeats but may differ in a detail not shown here. Identical values can stand only once. Inconclusive results are not listed. Active and inactive are the calls of the source. Calls follow the shape of the dose curve; as a rule, active = well fitted curve in the direction sought with a large enough effect; inconclusive = small, poorly fitted or top-dose-only effect, or another doubt; inactive = no such curve, though single readings can be large; an effect the other way counts as inactive or inconclusive.

Experiments:
[1] = system: Zika virus NS2B-NS3 protease (unlinked complex); assay: Primary screen GU Rhodamine qHTS for Zika virus inhibitors: Unlinked NS2B-NS3 protease assay (AID 1347159); also: nearly all actives have a fitted effect of over 60% in size; also: potency is read from the fitted curve at half-maximal effect; as to activity change, negative = inhibition: % is scaled to controls: 0 for no effect and ±100 for the full control effect
Outline: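 Noncovalent NS2B hydrophilic domain/NS3 protease complex (25 nM final) in 10 mM Tris-HCl pH 8.0, 0.01% Tween 20, preincubated 15 min with compounds (up to 114 microM), then 1.5 microM Rhodamine110 substrate. Fluorescence change over 15 min fitted to 4-parameter Hill.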

[2] = system: Zika virus NS2B-NS3 protease (linked construct); assay: Primary screen NINDS Rhodamine qHTS for Zika virus inhibitors (AID 1347160); also: nearly all actives have a fitted effect of over 55% in size
Outline: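 Purified NS2B-NS3 protease with the NS2B hydrophilic domain joined by a flexible linker (25 nM) in 10 mM Tris-HCl pH 8.0, 0.01% Tween 20, preincubated 15 min at RT with compound; Rhodamine110 peptide substrate 1.5 µM; fluorescence change over 15 min; 4-parameter Hill fit.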

[3] = qHTS to identify inhibitors of the type 1 interferon - major histocompatibility complex class I in skeletal muscle: primary screen against the NCATS LOPAC collection (AID 1347405);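 also: lytic HiBiT luminescence reporting HLA-B protein level; % is scaled to controls: 0 for no effect and ±100 for the full control effect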
Outline: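 Immortalized human C25cl48 myoblasts with HiBiT knocked into endogenous HLA-B*08:01 were stimulated with 4.0 ng/ml IFN-beta and given compounds in a 7-point, 1:4.3 titration from 46 uM final; after 24 hrs, lytic HiBiT luminescence was read.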

[4] = qHTS to identify inhibitors of the type 1 interferon - major histocompatibility complex class I in skeletal muscle: primary screen against the NCATS Pharmaceutical Collection (AID 1347407);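 also: luminescence of HiBiT knocked into endogenous HLA-B as interferon-induced MHC class I level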; also: potency is read from the fitted curve at half-maximal effect
Outline: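 Immortalized human myoblasts (C25cl48) with HiBiT knocked into endogenous HLA-B*08:01 were stimulated with 4 ng/ml IFN-beta and treated with compounds (8-point, 1:5, top 46 uM final) for 24 h at 37 C; HiBiT lytic luminescence read.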

[5] = qHTS for inhibitors of adenylyl cyclases using a fission yeast platform: a pilot screen against the NCATS LOPAC library (AID 1347410);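 also: plate controls were DMSO vehicle for no effect and DPI positive control for full effect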
Outline: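 S. pombe CHP2027 (AC9-GNAS-PDE4D2) carrying a PKA-repressed fbp1-GFP reporter was exposed to LOPAC compounds (final up to 57 µM) for 18 h at 30C in the dark, in EMM with histidine, lysine and uracil; GFP gain-of-signal read by laser scanning cytometry.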

[6] = qHTS to identify inhibitors of the type 1 interferon - major histocompatibility complex class I in skeletal muscle: primary screen against the NCATS Mechanism Interrogation Plate v5.0 (MIPE) Libary (AID 1347411); also: nearly all actives have a fitted effect of over 65% in size; also: potency is read from the fitted curve at half-maximal effect;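 as to activity change, negative = inhibition: plate controls were vehicle for no effect and reference inhibitor for full effect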
Outline: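 Immortalized human C25cl48 myoblasts with HiBit knocked into endogenous HLA-B*08:01 were stimulated with 4.0 ng/ml IFN-beta and exposed to compounds (11-point 1:3 titration, top 46 uM final) for 24 hrs at 37 C; HiBiT lytic luminescence measured.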

[7] = biological target: Protein phosphatase 1D (Homo sapiens) (UniProt O15297); assay: RapidFire Mass Spectrometry qHTS Assay for Modulators of WT P53-Induced Phosphatase 1 (WIP1) (AID 1347424);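 also: amount of dephosphorylated VEPPL-S-QETFS peptide product formed by WIP1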; also: potency is read from the fitted curve at half-maximal effect;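 as to activity change, negative = inhibition: series mostly up to about 63 µM; plate controls were DMSO wells for no effect and GSK830371 inhibitor control at 10 µM for full effect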
Outline: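 10 nM WIP1 + cpd, 1 h RT; + 2 uM VEPPL-pS-QETFS, 5 min RT; stop 0.5% formic acid; labelled product standard 1 uM; RapidFire MS. Buffer 50 mM Tris pH 7.5, 30 mM MgCl2, 1 mM TCEP.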

[8] = biological target: Protein phosphatase 1D (Homo sapiens) (UniProt O15297); assay: Rhodamine-PBP qHTS Assay for Modulators of WT P53-Induced Phosphatase 1 (WIP1) (AID 1347425); also: % of control where 0% means no effect
Outline: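 WIP1 (5 nM final) was preincubated with compound for 1 hour at room temperature. It then dephosphorylated 10 uM VEPPL-pS-QETFS peptide in Tris-HCl pH 7.5 with 30 mM MgCl2. Released Pi was detected by 10 uM Rh-PBP fluorescence (ex 525/em 598 nm) read at 1-min intervals for 11 min, as delta f1 - f0.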

[9] = Primary qHTS for inhibitors of La Crosse Virus (LACV) - induced cell death in SH-SY5Y cells (AID 1508616);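 also: top concentration of the series differs between compounds; 0% = infected DMSO wells and 100% = uninfected DMSO wells; higher means more rescue of cells from virus-induced death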
Outline: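 Luminescent ATP readout (ATPLite 1step, 5 min room temperature) measured rescue from LACV-induced death after 6 days of infection at 0.01 MOI; normalized to infected DMSO wells and uninfected DMSO wells.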

[10] = Confirmatory screen NINDS Rhodamine qHTS for Zika virus inhibitors (AID 1347161); also: potency is read from the fitted curve at half-maximal effect; nearly all actives have a fitted effect of over 60% in size
Outline: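 Kinetic fluorescence (Ex 480 nm, Em 540 nm) over 15 min with 1.5 microM Rhodamine110 peptide and 25 nM linked protease.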

[11] = system: Zika virus NS2B-NS3 protease (linked); assay: 384 well plate NINDS AMC confirmatory qHTS for Zika virus inhibitors (AID 1347163); also: potency is read from the fitted curve at half-maximal effect; nearly all actives have a fitted effect of over 50% in size
Outline: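 Linked protease 5/30/60 nM final; cpds up to 1 mM final, ~15 min preinc. Substrate Ac-VKTGKR-AMC 30 microM final. RT, dark, 25 min; FI ex 355/em 460; normalized to no-enzyme/no-inhibitor ctrls.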

[12] = system: Zika virus NS2B-NS3 protease (linked construct); assay: 384 well plate NINDS Rhodamine confirmatory qHTS for Zika virus inhibitors (AID 1347164);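 also: fluorescence from protease cleavage of Ac-LKRR-rhodamine 110 substrate; potency is read from the fitted curve at half-maximal effect; nearly all actives have a fitted effect of over 65% in size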
Outline: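 Linked protease at a final 5 nM, 30 nM or 60 nM was preincubated ~15 min with compounds, then given 10 microM Ac-LKRR-Rhodamine 110. Fluorescence (ex 485/em 538 nm) after 25 min in the dark at room temperature.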

[13] = Vero cells viability qHTS for Zika virus inhibitors (AID 1347167); also: % is scaled to controls: 0 for no effect and ±100 for the full control effect
Outline: (§1)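 Compounds were tested in concentration series on cells grown in DMEM containing 4% FBS. After 24 to 48 hours, cellular ATP was measured by luminescence with CellTiter Glo.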

[14] = HepG2 cells viability qHTS for Zika virus inhibitors (AID 1347168); also: % is scaled to controls: 0 for no effect and ±100 for the full control effect
Outline: as §1

[15] = ZIKV-mCherry secondary qHTS for Zika virus inhibitors (AID 1347158); also: potency is read from the fitted curve at half-maximal effect
Outline: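 Vero cells, 5,000/well, plated overnight at 37 °C, then compound added and infected with recombinant ZIKV-mCherry at MOI 1 for 48-72 h. PFA-fixed, Hoechst nuclear stain, high-content imaging; cells with mCherry intensity above 450 RFU scored infected, reported as percent infection.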

[16] = biological target: Calcium and integrin-binding protein 1 (Homo sapiens) (UniProt Q99828); assay: Confirmatory qHTS for Identification of Calcium Integrin Binding Protein 1 (CIB1) Competitor (AID 1508617); also: potency is read from the fitted curve at half-maximal effect; nearly all actives have a fitted effect of over 65% in size
Outline: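 FP competition: CIB1-GST (1 uM final) in 5 mM HEPES pH 7.4, 125 mM NaCl, 5 mM CaCl2, 0.01% Tween20 preincubated 15 min RT with compounds (up to 114 uM), then FITC-alphaIIb peptide (100 nM), 15 min RT; Ex 480/Em 540.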

Sequence of Protein phosphatase 1D (Homo sapiens) (O15297 whole entry, looked up): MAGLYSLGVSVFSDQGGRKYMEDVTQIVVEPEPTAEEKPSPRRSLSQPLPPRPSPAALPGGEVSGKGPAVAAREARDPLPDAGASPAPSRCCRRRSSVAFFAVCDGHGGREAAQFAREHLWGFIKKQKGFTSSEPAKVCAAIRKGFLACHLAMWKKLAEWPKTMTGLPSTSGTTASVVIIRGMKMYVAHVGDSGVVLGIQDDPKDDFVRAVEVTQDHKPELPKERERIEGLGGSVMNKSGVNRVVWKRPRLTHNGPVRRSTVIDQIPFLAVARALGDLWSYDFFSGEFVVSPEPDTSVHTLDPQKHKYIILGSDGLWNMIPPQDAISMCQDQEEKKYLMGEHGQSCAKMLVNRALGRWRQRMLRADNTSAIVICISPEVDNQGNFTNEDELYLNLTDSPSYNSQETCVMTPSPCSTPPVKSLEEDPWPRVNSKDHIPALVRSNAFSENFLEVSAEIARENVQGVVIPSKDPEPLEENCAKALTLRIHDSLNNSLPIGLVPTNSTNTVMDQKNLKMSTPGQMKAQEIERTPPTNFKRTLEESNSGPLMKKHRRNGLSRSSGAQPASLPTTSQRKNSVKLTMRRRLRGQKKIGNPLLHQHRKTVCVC
Sequence of Calcium and integrin-binding protein 1 (Homo sapiens) (Q99828 whole entry, looked up): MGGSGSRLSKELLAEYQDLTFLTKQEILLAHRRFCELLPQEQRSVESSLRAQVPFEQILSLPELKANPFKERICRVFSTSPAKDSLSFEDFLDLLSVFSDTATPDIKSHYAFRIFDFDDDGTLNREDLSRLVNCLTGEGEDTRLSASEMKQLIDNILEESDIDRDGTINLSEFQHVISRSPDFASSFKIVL

c1cnc2cc3c(cc2n1)C1CNCC3C1
inactive: Potency [1] | Potency [2] | Potency [3] | Potency [4] | outcome [5] | Potency [6] | Potency [7] | outcome [8] | Potency [9]

CN(C)c1ccc(O)c2c1C[C@H]1C[C@H]3[C@H](N(C)C)C(=O)C(C(N)=O)=C(O)[C@@]3(O)C(=O)C1=C2O
inactive: Potency [13] | Potency [14] | Potency [4] | Potency [6] | Potency [7] | outcome [8] | Potency [9]
active: Potency [10] 44.1 µM and 35 µM | Potency [11] 141 µM | Potency [12] 89.1 µM

COc1cc2c(N3CCN(C(=O)Nc4ccc(OC(C)C)cc4)CC3)ncnc2cc1OCCCN1CCCCC1
inactive: Potency [1] | Potency [2] | Potency [6] | Potency [7] | outcome [8]

COCCCOc1ccnc(CS(=O)c2nc3ccccc3[nH]2)c1C (stereo not given)
inactive: Potency [1] | Potency [2] | Potency [4] | Potency [7] | outcome [8] | Potency [9]

CCC1=C(C)CN(C(=O)NCCc2ccc(S(=O)(=O)NC(=O)NC3CCC(C)CC3)cc2)C1=O (stereo not given)
inactive: Potency [2] | Potency [4] | Potency [6] | Potency [7] | Potency [9]

C=C(c1ccc(C(=O)O)cc1)c1cc2c(cc1C)C(C)(C)CCC2(C)C
active: Potency [15] 7.08 µM | Potency [1] 3.16 µM | Potency [10] 1.96 µM and 2.47 µM | Potency [11] 22.4 µM | Potency [12] 7.94 µM | Potency [7] 4.47 µM
inactive: Potency [14] | Potency [4] | Potency [9]

Cc1ccc(NC(=O)c2ccc(CN3CCN(C)CC3)cc2)cc1Nc1nccc(-c2cccnc2)n1
inactive: Potency [1] | Potency [2] | Potency [7] | outcome [8] | Potency [9]

COc1cc(Nc2c(C#N)cnc3cc(OCCCN4CCN(C)CC4)c(OC)cc23)c(Cl)cc1Cl
active: Potency [4] 7.45 µM | Potency [6] 7.39 µM | Potency [16] 44.7 µM
inactive: Potency [1] | Potency [2] | Potency [7] | outcome [8] | Potency [9]

CCCS(=O)c1ccc2nc(NC(=O)OC)[nH]c2c1 (stereo not given)
inactive: Potency [2] | Potency [4] | Potency [6] | Potency [7] | outcome [8] | Potency [9]

CCN(CCO)CCCC(C)Nc1ccnc2cc(Cl)ccc12 (stereo not given)
inactive: activity change, negative = inhibition [1] 15.4% [at 11.5 µM] | activity change, negative = inhibition [2] -6.84% [at 4.91 µM] | activity change, negative = inhibition [4] -5.56% [at 3.83 µM] | activity change, negative = inhibition [6] 7.97% [at 5.1 µM] | activity change, negative = inhibition [7] -4.11% [at 6.17 µM] | activity change, negative = inhibition [8] 13.1% [at 4.81 µM] | activity change [9] -0.436% [at 0.431 µM]
